# How the values were obtained:
# Test in all cases: DAPPL (digital affinity profiling via proximity ligation, sequencing); 10 mM Tris-HCl pH 7.5, 50 mM NaCl, 1 mM DTT, 4% glycerol, room temperature, 30 min; GST-TFs on glutathione beads, 16-mer random dsDNA library, 0.1% formaldehyde crosslink after washing; high values mean tight binding
# Conditions in all cases: protein: recombinant; tags: N-terminal GST; dsDNA, one strand shown
# ELK1 = biological target: T1, ELK1 (Homo sapiens, UniProt P19419 1-428)
# T1 sequence: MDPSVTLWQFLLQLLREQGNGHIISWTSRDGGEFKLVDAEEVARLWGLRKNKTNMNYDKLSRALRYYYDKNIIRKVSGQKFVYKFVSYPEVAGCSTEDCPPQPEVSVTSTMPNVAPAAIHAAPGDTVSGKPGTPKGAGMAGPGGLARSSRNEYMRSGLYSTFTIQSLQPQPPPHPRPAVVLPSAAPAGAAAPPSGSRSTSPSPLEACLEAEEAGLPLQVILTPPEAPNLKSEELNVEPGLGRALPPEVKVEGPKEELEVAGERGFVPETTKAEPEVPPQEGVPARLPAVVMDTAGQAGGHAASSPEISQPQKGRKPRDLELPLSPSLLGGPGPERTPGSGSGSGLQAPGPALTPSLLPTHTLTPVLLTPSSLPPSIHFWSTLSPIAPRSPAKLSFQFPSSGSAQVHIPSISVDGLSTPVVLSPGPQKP
# Method in brief: (§1)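 GST fusions of human transcription factors were expressed in yeast and captured with glutathione beads. Once given DNA barcodes and pooled alongside a tag-only sample, they were incubated for 30 min at room temperature with 200 nmole of a random double-stranded 16-mer DNA library in Tris/NaCl/DTT/glycerol buffer, then washed, crosslinked (0.1% formaldehyde), proximity-ligated, PCR-amplified and sequenced on an Illumina NextSeq500. The binding signal of each hexamer is its read frequency for a factor divided by its frequency for the tag-only sample.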
# GABPA = biological target: T2, GABPA (Homo sapiens, UniProt Q06546 1-454)
# T2 sequence: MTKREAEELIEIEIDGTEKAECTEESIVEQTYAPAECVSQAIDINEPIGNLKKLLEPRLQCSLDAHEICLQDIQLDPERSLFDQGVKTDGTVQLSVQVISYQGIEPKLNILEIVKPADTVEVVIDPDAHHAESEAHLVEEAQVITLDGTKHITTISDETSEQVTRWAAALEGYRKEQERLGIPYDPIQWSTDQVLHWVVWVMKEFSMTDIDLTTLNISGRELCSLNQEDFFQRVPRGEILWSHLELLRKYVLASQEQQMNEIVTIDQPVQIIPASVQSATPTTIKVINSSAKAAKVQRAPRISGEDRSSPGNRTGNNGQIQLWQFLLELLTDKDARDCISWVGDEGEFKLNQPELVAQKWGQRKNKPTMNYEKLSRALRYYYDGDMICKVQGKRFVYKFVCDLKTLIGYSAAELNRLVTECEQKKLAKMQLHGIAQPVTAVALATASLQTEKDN
# Method in brief: as §1
# ERG = biological target: T3, ERG (Homo sapiens, UniProt P11308 1-479)
# T3 sequence: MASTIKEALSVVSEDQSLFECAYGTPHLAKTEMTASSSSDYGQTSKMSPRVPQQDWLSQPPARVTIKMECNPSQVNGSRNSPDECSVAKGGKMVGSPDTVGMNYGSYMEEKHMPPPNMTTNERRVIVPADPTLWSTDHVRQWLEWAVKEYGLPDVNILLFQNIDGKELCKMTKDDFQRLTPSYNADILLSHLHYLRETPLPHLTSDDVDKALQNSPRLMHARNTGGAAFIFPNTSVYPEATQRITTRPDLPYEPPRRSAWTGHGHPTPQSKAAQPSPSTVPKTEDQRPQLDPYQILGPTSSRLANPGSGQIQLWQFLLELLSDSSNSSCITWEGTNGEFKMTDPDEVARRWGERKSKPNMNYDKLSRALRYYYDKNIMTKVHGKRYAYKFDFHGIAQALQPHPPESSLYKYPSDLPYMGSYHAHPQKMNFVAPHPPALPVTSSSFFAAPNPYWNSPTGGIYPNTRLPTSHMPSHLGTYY
# Method in brief: as §1
# ELF1 = ELF1 (Homo sapiens, UniProt P32519 1-619)
# ELF1, sequence (P32519 whole entry): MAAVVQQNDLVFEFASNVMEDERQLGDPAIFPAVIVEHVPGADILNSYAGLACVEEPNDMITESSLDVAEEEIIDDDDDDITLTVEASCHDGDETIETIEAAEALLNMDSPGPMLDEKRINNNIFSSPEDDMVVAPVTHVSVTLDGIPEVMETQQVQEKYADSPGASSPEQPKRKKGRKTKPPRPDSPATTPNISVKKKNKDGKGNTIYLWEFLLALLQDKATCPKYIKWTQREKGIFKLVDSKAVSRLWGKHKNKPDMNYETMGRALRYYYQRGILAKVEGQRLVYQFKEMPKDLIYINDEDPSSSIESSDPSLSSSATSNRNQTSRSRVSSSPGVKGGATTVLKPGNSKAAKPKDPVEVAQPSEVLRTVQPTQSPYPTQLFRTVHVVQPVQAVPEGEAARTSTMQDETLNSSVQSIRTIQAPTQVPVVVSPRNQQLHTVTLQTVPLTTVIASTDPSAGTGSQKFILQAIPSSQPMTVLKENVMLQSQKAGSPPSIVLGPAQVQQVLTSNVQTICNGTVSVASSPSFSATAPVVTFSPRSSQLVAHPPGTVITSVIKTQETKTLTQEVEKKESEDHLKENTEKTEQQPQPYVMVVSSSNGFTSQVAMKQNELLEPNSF
# Method in brief: as §1
# EHF = biological target: T4, EHF (Homo sapiens, UniProt Q9NZC4 1-300)
# T4 sequence: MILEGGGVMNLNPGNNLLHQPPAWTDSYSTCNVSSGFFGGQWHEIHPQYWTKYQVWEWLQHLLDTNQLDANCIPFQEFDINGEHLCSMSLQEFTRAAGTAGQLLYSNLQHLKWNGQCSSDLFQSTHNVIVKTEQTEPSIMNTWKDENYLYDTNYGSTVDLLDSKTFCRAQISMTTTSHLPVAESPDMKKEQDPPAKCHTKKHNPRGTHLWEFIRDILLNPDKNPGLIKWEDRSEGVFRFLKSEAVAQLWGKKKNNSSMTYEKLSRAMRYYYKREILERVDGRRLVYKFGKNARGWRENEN
# Method in brief: as §1
# SPIB = SPIB (Homo sapiens, UniProt Q01892 1-262)
# SPIB, sequence (Q01892 whole entry): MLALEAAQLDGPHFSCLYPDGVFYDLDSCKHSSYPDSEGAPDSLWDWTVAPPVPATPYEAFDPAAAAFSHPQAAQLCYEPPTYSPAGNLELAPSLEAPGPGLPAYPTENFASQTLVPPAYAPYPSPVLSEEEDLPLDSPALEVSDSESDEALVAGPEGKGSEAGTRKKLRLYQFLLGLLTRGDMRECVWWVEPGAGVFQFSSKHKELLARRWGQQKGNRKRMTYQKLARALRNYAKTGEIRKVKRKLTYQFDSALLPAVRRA
# Method in brief: as §1
# ELK3 = biological target: T5, ELK3 (Homo sapiens, UniProt P41970 1-407)
# T5 sequence: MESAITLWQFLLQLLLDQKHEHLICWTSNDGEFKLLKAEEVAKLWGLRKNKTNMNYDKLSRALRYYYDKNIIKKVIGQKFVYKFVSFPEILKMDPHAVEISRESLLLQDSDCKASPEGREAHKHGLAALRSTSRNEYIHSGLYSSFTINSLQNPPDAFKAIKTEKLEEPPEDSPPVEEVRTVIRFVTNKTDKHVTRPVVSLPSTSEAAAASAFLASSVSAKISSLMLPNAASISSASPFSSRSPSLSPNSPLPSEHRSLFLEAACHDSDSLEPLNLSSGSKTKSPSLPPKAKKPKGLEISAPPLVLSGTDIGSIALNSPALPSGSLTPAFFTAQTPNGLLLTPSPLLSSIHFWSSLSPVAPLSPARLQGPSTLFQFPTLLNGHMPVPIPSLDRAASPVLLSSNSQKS
# Method in brief: as §1
# FEV = biological target: T6, FEV (Homo sapiens, UniProt Q99581 1-238)
# T6 sequence: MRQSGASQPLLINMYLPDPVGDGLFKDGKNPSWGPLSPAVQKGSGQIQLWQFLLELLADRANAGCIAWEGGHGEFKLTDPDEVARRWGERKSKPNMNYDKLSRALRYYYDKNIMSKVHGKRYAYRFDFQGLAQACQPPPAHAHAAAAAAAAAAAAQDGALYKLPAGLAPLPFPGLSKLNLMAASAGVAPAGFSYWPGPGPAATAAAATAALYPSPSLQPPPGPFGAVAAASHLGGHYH
# Method in brief: as §1
# ETV5 = ETV5 (Homo sapiens, UniProt P41161 1-510)
# ETV5, sequence (P41161 whole entry): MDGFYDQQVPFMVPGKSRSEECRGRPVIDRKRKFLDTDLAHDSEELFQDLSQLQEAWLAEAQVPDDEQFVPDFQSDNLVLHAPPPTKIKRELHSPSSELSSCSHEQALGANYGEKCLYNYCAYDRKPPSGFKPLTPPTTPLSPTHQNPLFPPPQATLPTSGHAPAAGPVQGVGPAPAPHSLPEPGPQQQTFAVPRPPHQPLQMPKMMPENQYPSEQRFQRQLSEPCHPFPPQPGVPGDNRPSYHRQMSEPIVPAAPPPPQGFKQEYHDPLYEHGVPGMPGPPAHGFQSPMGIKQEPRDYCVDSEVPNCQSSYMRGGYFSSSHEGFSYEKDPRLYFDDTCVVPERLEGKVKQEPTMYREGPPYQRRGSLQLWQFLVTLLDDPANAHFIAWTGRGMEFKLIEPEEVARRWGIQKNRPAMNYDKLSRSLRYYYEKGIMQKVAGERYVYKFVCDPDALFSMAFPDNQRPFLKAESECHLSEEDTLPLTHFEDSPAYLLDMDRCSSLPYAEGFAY
# Method in brief: as §1
# ELF4 = ELF4 (Homo sapiens, UniProt Q99607 1-663)
# ELF4, sequence (Q99607 whole entry): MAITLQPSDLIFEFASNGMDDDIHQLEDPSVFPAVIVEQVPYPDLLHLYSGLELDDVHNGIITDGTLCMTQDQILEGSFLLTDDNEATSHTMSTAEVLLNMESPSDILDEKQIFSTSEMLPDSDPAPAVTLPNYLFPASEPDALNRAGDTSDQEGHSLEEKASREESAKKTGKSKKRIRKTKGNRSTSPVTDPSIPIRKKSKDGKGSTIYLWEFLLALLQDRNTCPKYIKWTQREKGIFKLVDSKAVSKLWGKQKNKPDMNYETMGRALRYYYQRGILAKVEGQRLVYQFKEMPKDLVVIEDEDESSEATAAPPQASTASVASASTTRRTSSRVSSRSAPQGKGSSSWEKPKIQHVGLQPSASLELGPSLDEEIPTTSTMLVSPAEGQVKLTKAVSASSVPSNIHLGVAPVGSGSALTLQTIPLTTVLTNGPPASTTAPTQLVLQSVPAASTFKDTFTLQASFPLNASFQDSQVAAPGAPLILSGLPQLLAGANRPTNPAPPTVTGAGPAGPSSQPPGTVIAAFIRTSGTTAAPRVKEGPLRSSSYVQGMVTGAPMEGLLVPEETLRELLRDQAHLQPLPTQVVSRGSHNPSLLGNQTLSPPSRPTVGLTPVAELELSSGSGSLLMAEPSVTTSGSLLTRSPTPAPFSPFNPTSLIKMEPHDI
# Method in brief: as §1
# ELK4 = biological target: T7, ELK4 (Homo sapiens, UniProt P28324-2 1-405)
# T7 sequence: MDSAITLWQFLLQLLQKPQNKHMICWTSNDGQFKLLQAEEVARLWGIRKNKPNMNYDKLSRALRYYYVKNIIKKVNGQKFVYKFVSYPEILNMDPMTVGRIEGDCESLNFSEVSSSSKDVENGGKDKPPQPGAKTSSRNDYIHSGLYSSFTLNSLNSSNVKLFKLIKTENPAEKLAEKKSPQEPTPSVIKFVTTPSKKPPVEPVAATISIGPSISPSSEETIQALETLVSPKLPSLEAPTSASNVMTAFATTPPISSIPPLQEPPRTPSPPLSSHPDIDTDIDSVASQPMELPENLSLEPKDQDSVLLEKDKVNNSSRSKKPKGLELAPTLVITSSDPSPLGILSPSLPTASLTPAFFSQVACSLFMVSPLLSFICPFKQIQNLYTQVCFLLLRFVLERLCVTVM
# Method in brief: as §1
# ELF3 = biological target: T8, ELF3 (Homo sapiens, UniProt P78545 1-371)
# T8 sequence: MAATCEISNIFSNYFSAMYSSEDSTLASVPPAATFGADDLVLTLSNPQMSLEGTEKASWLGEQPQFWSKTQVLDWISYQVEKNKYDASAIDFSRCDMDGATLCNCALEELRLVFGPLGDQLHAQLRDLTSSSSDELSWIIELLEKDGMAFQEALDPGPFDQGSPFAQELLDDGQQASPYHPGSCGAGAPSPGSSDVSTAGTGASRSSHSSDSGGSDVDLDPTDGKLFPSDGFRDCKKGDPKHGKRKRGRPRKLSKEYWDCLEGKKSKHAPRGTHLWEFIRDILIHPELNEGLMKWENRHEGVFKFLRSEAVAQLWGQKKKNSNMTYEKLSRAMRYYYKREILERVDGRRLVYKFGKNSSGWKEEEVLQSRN
# Method in brief: as §1
# ETV1 = ETV1 (Homo sapiens, UniProt P50549 1-477)
# ETV1, sequence (P50549 whole entry): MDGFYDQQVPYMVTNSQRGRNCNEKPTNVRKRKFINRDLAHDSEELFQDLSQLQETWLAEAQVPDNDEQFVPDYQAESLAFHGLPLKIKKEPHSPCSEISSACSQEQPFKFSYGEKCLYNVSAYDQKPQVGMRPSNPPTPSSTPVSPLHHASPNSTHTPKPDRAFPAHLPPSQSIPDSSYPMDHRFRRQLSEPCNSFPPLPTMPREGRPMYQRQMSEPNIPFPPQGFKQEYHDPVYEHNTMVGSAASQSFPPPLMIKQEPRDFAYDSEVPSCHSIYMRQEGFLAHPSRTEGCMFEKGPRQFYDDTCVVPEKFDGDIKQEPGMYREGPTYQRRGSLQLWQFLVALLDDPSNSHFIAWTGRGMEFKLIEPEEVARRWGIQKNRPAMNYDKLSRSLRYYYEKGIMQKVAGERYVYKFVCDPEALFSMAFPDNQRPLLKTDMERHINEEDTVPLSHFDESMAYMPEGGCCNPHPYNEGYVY
# Method in brief: as §1
# ERF = biological target: T9, ERF (Homo sapiens, UniProt P50548 1-548)
# T9 sequence: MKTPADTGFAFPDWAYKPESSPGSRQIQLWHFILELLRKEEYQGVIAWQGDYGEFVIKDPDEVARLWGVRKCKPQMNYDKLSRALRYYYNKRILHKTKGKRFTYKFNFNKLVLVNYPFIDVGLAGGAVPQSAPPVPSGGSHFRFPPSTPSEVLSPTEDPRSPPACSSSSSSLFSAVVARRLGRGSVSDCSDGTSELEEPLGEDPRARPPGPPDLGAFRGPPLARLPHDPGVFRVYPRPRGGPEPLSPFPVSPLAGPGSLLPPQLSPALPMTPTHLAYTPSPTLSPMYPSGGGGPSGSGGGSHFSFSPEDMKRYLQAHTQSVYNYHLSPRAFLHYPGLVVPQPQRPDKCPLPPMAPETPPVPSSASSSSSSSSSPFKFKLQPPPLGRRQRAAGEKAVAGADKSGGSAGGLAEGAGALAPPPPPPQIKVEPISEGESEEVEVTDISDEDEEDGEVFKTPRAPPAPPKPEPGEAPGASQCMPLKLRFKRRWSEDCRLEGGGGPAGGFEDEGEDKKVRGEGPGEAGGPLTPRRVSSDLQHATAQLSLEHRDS
# Method in brief: as §1
# ETV3L = biological target: T10, ETV3L (Homo sapiens, UniProt Q6ZN32 1-361)
# T10 sequence: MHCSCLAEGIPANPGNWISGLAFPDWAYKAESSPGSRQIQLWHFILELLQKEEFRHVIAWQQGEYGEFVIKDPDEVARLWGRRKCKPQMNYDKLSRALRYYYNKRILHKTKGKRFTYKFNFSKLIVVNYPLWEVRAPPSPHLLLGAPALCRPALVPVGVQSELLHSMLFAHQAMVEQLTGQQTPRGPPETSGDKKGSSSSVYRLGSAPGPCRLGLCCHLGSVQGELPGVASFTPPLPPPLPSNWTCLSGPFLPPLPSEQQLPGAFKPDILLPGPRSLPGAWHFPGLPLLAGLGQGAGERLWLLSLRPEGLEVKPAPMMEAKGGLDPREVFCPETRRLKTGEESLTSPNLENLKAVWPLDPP
# Method in brief: as §1
# SPDEF = biological target: T11, SPDEF (Homo sapiens, UniProt O95238 1-335)
# T11 sequence: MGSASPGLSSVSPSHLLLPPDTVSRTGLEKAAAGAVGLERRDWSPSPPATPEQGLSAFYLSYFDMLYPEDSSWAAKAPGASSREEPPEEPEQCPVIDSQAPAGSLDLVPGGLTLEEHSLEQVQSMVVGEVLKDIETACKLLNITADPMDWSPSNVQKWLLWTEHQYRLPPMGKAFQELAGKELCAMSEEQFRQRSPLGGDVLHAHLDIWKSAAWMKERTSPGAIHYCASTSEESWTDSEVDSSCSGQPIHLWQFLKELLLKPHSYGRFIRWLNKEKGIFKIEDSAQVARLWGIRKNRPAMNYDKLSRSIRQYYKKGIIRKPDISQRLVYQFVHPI
# Method in brief: as §1
# ETV3 = biological target: T12, ETV3 (Homo sapiens, UniProt P41162-2 1-143)
# T12 sequence: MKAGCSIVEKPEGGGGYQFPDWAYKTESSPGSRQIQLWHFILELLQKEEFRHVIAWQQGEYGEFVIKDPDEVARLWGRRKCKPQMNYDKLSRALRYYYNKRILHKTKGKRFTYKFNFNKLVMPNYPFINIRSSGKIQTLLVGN
# Method in brief: as §1
# ETV6 = ETV6 (Homo sapiens, UniProt P41212 1-452)
# ETV6, sequence (P41212 whole entry): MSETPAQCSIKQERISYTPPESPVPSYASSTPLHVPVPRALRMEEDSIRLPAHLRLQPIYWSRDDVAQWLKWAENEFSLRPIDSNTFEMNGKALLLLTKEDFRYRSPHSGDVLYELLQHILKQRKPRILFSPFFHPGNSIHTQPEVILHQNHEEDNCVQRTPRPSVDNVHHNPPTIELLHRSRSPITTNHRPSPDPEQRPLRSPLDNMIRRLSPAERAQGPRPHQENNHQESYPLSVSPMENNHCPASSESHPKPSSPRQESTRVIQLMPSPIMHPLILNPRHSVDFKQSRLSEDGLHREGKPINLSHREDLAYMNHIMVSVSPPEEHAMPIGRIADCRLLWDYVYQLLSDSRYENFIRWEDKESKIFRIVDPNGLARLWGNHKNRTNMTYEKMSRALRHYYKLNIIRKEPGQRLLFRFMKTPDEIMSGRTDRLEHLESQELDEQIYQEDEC
# Method in brief: as §1
sequence,measurement,setting,value
CGCGCC,binding signal,ELK1,"1.01 fold enrichment (6-mer frequency, TF over GST control)"
same,binding signal,GABPA,"1.03 fold enrichment (6-mer frequency, TF over GST control)"
same,binding signal,ERG,"1.03 fold enrichment (6-mer frequency, TF over GST control)"
same,binding signal,ELF1,"1.06 fold enrichment (6-mer frequency, TF over GST control)"
same,binding signal,EHF,"1.05 fold enrichment (6-mer frequency, TF over GST control)"
same,binding signal,SPIB,"1 fold enrichment (6-mer frequency, TF over GST control)"
same,binding signal,ELK3,"1.05 fold enrichment (6-mer frequency, TF over GST control)"
same,binding signal,FEV,"1.08 fold enrichment (6-mer frequency, TF over GST control)"
same,binding signal,ETV5,"1.11 fold enrichment (6-mer frequency, TF over GST control)"
same,binding signal,ELF4,"1.05 fold enrichment (6-mer frequency, TF over GST control)"
same,binding signal,ELK4,"1.15 fold enrichment (6-mer frequency, TF over GST control)"
same,binding signal,ELF3,"1.05 fold enrichment (6-mer frequency, TF over GST control)"
same,binding signal,ETV1,"1.14 fold enrichment (6-mer frequency, TF over GST control)"
same,binding signal,ERF,"1.1 fold enrichment (6-mer frequency, TF over GST control)"
same,binding signal,ETV3L,"1.05 fold enrichment (6-mer frequency, TF over GST control)"
same,binding signal,SPDEF,"1.03 fold enrichment (6-mer frequency, TF over GST control)"
same,binding signal,ETV3,"1.09 fold enrichment (6-mer frequency, TF over GST control)"
same,binding signal,ETV6,"1 fold enrichment (6-mer frequency, TF over GST control)"
